Measurements from PubChem BioAssay AID623911 (Vanderbilt High Throughput Screening Facility, 2012).
About 770 (37%) of roughly 2,100 compounds were called active.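 The calls were made as follows: active = by-eye trace score of 1 for enhancers or -1 for inhibitors, so actives lie on both sides (some results past the limit were not filed as active); inactive = score 0, or 3 fluorescent, or 4 baseline rise.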 The list shows a part of the results.

Target: G protein-activated inward rectifier potassium channel 2 (Homo sapiens) + G protein-activated inward rectifier potassium channel 1 (Homo sapiens) (UniProt P48051+P48549)
Assay: GIRK1/2 thallium flux modulators, retest, confirmation, cell-based, HEK293 rmGlu8/hGIRK1/2, FluoZin-2 (AID 623911)
Conditions: HEK293 rmGlu8/hGIRK1/2, thallium flux FluoZin-2; actives lie on both sides; glutamate co-added at its EC20 level

Chain of G protein-activated inward rectifier potassium channel 2 (Homo sapiens) + G protein-activated inward rectifier potassium channel 1 (Homo sapiens) (P48051 whole entry, looked up): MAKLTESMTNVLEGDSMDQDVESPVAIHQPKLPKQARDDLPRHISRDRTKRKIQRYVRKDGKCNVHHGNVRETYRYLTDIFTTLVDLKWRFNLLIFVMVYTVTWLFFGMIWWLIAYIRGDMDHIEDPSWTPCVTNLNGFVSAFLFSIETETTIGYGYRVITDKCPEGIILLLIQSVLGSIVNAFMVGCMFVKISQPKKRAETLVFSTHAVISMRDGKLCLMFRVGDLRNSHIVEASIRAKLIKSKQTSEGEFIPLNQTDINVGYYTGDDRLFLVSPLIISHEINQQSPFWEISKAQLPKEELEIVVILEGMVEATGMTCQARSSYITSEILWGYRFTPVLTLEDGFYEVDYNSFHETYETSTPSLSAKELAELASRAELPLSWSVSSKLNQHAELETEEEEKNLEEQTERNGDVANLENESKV
Chain of G protein-activated inward rectifier potassium channel 2 (Homo sapiens) + G protein-activated inward rectifier potassium channel 1 (Homo sapiens) (P48549 whole entry, looked up): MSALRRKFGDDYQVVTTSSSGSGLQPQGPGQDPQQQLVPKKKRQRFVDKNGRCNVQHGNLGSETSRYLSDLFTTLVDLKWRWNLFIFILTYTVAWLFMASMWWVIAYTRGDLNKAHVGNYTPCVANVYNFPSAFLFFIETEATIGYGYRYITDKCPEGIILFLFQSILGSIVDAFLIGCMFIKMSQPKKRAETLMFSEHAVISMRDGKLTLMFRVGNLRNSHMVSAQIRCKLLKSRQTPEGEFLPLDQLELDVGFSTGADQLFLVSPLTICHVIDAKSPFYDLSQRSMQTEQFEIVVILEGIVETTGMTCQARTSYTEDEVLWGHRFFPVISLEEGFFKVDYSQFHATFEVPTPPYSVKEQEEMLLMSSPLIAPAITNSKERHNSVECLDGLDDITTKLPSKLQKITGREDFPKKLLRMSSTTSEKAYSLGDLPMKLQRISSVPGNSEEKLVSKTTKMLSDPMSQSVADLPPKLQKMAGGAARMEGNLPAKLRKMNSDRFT

Manual score, active:
O=C(NC(=S)N(Cc1ccccc1)Cc1ccccc1)c1ccccc1F 1, O=C(Cc1csc(Nc2nc(=S)[nH]c3ccccc23)n1)NCc1cccc(Cl)c1 1, Cc1ccccc1Cn1c(=N)n(CC(=O)c2ccco2)c2ccccc21 -1, COc1ccc(Cn2nnnc2C(c2ccccc2Cl)N2CCN(C3CCCC3)CC2)cc1 (stereo not drawn) -1, CC(C)CCn1c(CN2CCN(Cc3ccccc3)CC2)nc2c1c(=O)[nH]c(=O)n2C -1, CCCCn1c(CN(Cc2ccccc2)Cc2ccccc2)nc2c1c(=O)n(C)c(=O)n2C -1, C=CCSc1nc2sc3c(c2c(=O)n1CC)CCc1ccccc1-3 1, Cc1cc(C)nc(N(C#N)Cc2ccc(Br)cc2)n1 -1, CCCN(CC1CC1)C(=S)Nc1ccc(Oc2ccccc2)cc1 1, COc1ccc(C(=O)NC(=S)N2CCC(C)CC2)cc1 1, S=C(N/N=C/c1ccc(Cl)cc1)N1CCOCC1 1, COc1ccc(N2CCN(c3nc4c(c(=O)n(C)c(=O)n4C)n3Cc3ccccc3)CC2)cc1 -1, CC1(C)CC(=O)C2=C(C1)OC(/N=C/N1CCOCC1)=C(C#N)C2c1ccccc1 (stereo not drawn) -1, Cc1ccc(OCC(=O)NNC(=O)C(C)Sc2ncnc3sc(C)c(C)c23)cc1 (stereo not drawn) 1, Cc1cccc(NC(=S)NNC(=O)c2csc3c2CCC(C)C3)c1 (stereo not drawn) 1, Cc1ccc(C)c(NC(=S)NNC(=O)c2csc(C(C)C)c2)c1 1, Cc1ccc2nsnc2c1NC(=S)NC(=O)c1ccco1 1, COc1ccc(C)cc1NC(=O)Nc1ccccc1 1, NC(=O)SCC(=O)Nc1ccc(Cl)cc1 1

Manual score, inactive:
c1cc2c(cc1C1=Nn3c(nnc3C3CCCCC3)SC1)OCO2 0, O=C(c1ccc2c(=O)n(C3CCCC3)c(=S)[nH]c2c1)N1CCc2ccccc21 0, CC1CCc2c(sc(NS(=O)(=O)c3ccccc3)c2C(=O)OC(C)C)C1 (stereo not drawn) 0, CN(C)CCCOc1ccc(C(C)(C)c2ccccc2)cc1 0, CC(C)CC(=O)CN1C(=O)C2(OCCO2)c2ccccc21 0, Cc1cc(C(=O)OCC(=O)Nc2ccc(F)cc2)c(C)o1 0, S=c1[nH]nc(CSc2nc3ccccc3s2)n1C1CCCCC1 0, CCN(CC)c1ccc2c(c1)OC(N)=C(C#N)C2c1cccnc1 (stereo not drawn) 3, COc1ccc2nc3oc(C(=O)Nc4ccc(OC)c(OC)c4)cc3cc2c1 0, C=CCOc1ccc(/C(O)=C2/C(=O)C(=O)N(CCCN3CCOCC3)C2c2ccccc2)cc1 (stereo not drawn) 0, COc1ccc(Nc2nc(N)nc(CSc3nnc(C)s3)n2)cc1 0, O=C(NC(=S)Nc1nc2c(ccc3ccccc32)s1)c1cccs1 0.5, O=C(CC(O)(C(F)(F)F)C(F)(F)F)Nc1ccc(Cl)c(Cl)c1 0, O=C(CSCCO)Nc1ccccc1 0, CCOc1ccc(N2C(=O)c3ccccc3C2O)cc1 (stereo not drawn) 0, Fc1ccccc1/C=N/NC(=S)Nc1ccc(Cl)cc1Cl 0, COc1ccc(-n2ncc3c(NCc4cccs4)ncnc32)cc1 0, C=CCn1c(=O)c2c(C)c(C)sc2n2c(Nc3ccc(OC)cc3)nnc12 -0.5, CCOC(=O)C1=C(NC(=S)NC(=O)c2ccccc2)c2ccccc2CC1(C)C 0, CCn1c(NC(=O)Nc2cccc(C)c2C)cc2sccc21 0, S=C(N/N=C/c1ccccc1Cl)Nc1ccccc1 0.5, CCn1c(SCc2ccc(Cl)cc2)nnc1-c1ccccc1 0, CC(C)c1nc(=S)n(-c2ccccc2)[nH]1 0, CC1CC2=C(CC1/C=N/NC(N)=S)C(C)(C)CCC2 (stereo not drawn) 0, Cc1ccccc1/C=c1\s/c(=C\C(=O)C(C)(C)C)[nH]c1=O 0, CC1Oc2ccccc2C=C1/C=N/NC(=O)c1ccccc1 (stereo not drawn) 0, COCC(C)OC(=O)c1c(N)n(CC(C)C)c2nc3ccccc3nc12 (stereo not drawn) 0, Cc1c(C(=O)O)[nH]c2c1C(=O)CC(c1ccc(Cl)cc1)C2 (stereo not drawn) 0, COc1ccc(Nc2nc(-c3cccc([N+](=O)[O-])c3)nc3ccccc23)cc1 0, O=C1NC(=S)/C(=C\c2ccc(-c3ccccc3Cl)o2)S1 3, CCN(CC)C(=O)COc1ccc2oc(C)c(C(=O)OC)c2c1 0, CC(/C=N/n1c(-c2ccc(Cl)cc2)n[nH]c1=S)=C\c1ccco1 0, COC(=O)c1c(NC(=S)NC(=O)c2ccco2)sc2c1CCCC2 0, O=C1/C(=C/c2ccc(N3CCCC3)cc2)NC(=S)N1C1CC1 3
